# Screening results as filed in PubChem.
# Mito fusion act – blocks mitochondrial division or promotes mitochondrial fusion. S. cerevisiae fusion-defective mutant growth rescue, CellTiterGlo 48 h. Potency, µM (highest dose often 46.1 µM), inactives show at the highest dose growth rescue (activation), actives largely listed as activators. 0.23% of 320,000 active. AID 485298; also: % of control where 0% means no effect; nearly all actives have a fitted effect of over 45% in size
#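 Yeast fusion mutant, YPEG (non-fermentable carbon), compound, 48 h at 37C non-permissive; CellTiterGlo added, 10 min RT, luminescence read. Rescued growth = division inhibition.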
# mIDH1 inhibitor – human IDH1 R132H inhibition; IDH1-R132H enzyme, NADPH consumption, diaphorase/resazurin fluorescence; Potency, µM (top dose mostly 76.6 µM), without a hit: at the highest dose activity change, negative = inhibition, actives largely listed as inhibitors; 0.093% of 390,000 active; O75874; also: % is scaled to controls: 0 for no effect and ±100 for the full control effect; nearly all actives have a fitted effect of over 65% in size
#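 IDH1-R132H (0.5 ug/mL) preincubated 30 min with compound, then NADPH (0.016 mM) and alpha-KG (2 mM) added; 80 min at RT, pH 7.5. Remaining NADPH coupled via diaphorase/resazurin to fluorescence (540/590 nm); concentration-response curves normalized to no-enzyme control.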
# A549 tox – A549 cytotoxicity, counter-screen for Nrf2 inhibitors; A549 ARE-Fluc cells, CellTiter-Fluor viability, 18-24 h; 0.16% of 390,000 active; Potency, µM (highest dose often 46 µM), for the others: at the top dose activity change, negative = cytotoxicity, hits mostly inhibitors; also: % is scaled to controls: 0 for no effect and ±100 for the full control effect
#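 A549 ARE-Fluc cells in 5% FBS OPTI-MEM, 5000 cells/well, rested 2 h then exposed to compounds in concentration-response for 18-24 h at 37 °C. Viability by CellTiter-Fluor fluorescence (Ex 405/Em 525) after 30 min; luciferase luminescence (BugLite, 15 min, RT) read afterwards.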
# rTrxR1 inhibitor – rat TrxR1 inhibition; O89049; Potency, µM (highest dose often 114 µM), for the others: top-dose activity change, negative = inhibition, usual class: inhibitors; recombinant rTrxR1, NADPH fluorescence consumption, selenite substrate; 1% of 390,000 active; also: % is scaled to controls: 0 for no effect and ±100 for the full control effect; nearly all actives have a fitted effect of over 65% in size
# Target sequence (O89049 whole entry, looked up): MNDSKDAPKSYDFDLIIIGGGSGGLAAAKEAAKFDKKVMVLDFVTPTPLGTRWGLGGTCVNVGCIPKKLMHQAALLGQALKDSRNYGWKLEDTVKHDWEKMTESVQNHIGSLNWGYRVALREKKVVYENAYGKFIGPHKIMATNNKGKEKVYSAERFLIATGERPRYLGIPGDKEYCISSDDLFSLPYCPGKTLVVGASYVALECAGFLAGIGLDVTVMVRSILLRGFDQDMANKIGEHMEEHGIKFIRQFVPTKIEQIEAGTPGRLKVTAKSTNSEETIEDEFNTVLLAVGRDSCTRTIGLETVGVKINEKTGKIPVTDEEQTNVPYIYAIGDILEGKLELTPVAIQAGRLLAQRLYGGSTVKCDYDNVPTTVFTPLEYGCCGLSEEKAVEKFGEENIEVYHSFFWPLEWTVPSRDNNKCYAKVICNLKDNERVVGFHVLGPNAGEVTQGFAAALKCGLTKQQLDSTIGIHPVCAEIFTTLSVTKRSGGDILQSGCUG
#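 Rat TrxR1 (90 nM in the dispensed reagent) was pre-reduced with 400 uM NADPH for 5 min at room temperature, then incubated with compound for 15 min. After 400 uM selenite was added, NADPH fluorescence (Ex 340/Em 450 nm) was followed for 8 min.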
# TrxR1 substrate – substrates of rat thioredoxin reductase 1; O89049; 0.01% of 390,000 active; purified TrxR1 substrate turnover, NADPH consumption readout; Potency, µM (titrated, usually from 114 µM), for inactives: at the highest dose activity change, negative = substrate turnover; AID 588456; also: % is scaled to controls: 0 for no effect and ±100 for the full control effect; nearly all actives have a fitted effect of over 50% in size
#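 Rat TrxR1, dispensed at 90 nM, was prereduced with 400 uM NADPH (final) for 5 min at ~22 deg C, then incubated with compound 15 min before 400 uM selenite. A first-read NADPH fluorescence drop versus no-compound background flagged substrates.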
# Nrf2 block – Nrf2 pathway inhibition | 2.1% of 360,000 active | Potency, µM (series often up to 46 µM), inactives show top-dose activity change, negative = inhibition, most hits filed as inhibitors | AID 504444 | A549 ARE-Fluc reporter, luciferase luminescence, 18-24 h; also: % is scaled to controls: 0 for no effect and ±100 for the full control effect; nearly all actives have a fitted effect of over 60% in size
#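 Nrf2 function is reported as luminescence of an ARE-controlled luciferase in A549 cells. Compounds were tested at several concentrations, and a CellTiter-Fluor read on the same wells flagged cytotoxicity.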
# Numbers without * were called inactive; i = inactive; ? = inconclusive; . = no result shown; [ ] = dose if it differs, or a comment. A selection: hits, their analogues and other compounds. The true share with any hit is near 3.1%. Calls follow the shape of the dose curve; as a rule, active = well fitted curve in the direction sought with a large enough effect; inconclusive = small, poorly fitted or top-dose-only effect, or another doubt; inactive = no such curve, though single readings can be large; an effect the other way counts as inactive or inconclusive. Potency is read from the fitted curve at half-maximal effect.
SMILES,Mito fusion act,mIDH1 inhibitor,A549 tox,rTrxR1 inhibitor,TrxR1 substrate,Nrf2 block
Cc1oc(-c2ccc(Cl)cc2)nc1CS(=O)CC(=O)NCc1cccs1 (centres undefined),0%,-10%,0%,-16%[57.1 µM],5%[57.1 µM],12%
Cc1ccc(C(=O)NNC(=S)NC(=O)COc2ccccc2)cc1,2%,4%,1%,40µM*,6%,5%
Cc1ccc(C(=O)NC(C#N)=C(Cl)Cl)cc1,-11%,-9%,-8%,3.2µM*,2%[57.1 µM],-20%
COc1ccccc1N1CCN(C(=O)c2cc3ccc4ccc(C)[nH]c4c3n2)CC1,.,-1%,-3%,7%,-5%,-13%
Cc1nnc(SC(=O)N2c3ccccc3Sc3ccccc32)s1,-4%,1%,0%,-4%,10%,13µM*
Cc1ccc(OCCCN2C(=O)C(=O)c3cccc(C)c32)cc1,4%,5%,17%,-18%,-6%,-6%
CCN(Cc1ccccc1)S(=O)(=O)c1ccc(C(=O)Nc2nnc(C3CC3)o2)cc1,-2%,-9%,-19%,-4%,-9%,8.2µM*
O=C(COc1ccccc1F)Nc1ccc2nc(SCC(=O)N3CCOCC3)sc2c1,.,0%,-13%,6%,-1%,18µM*
CC1OC(CC(=O)O)CC2=C1C(=O)c1c(O)cccc1C2=O (centres undefined),.,12%,15µM*,-112%[57.1 µM],-94%[57.1 µM],21µM*
COc1ccc2[nH]cc(C(=O)CNc3nccs3)c2c1,.,.,.,9%,6%,.
Cc1ccccc1N=C1SC(CC(=O)Nc2ccc3ccccc3c2)C(=O)N1Cc1ccccn1 (centres undefined),12%,-8%,-29%,8%,0%,?
Cc1cccc(Cc2c(C)nc3c(C(=O)NCc4ccco4)cnn3c2C)c1,2%,-4%,?,-23%,68%,23µM*
Cc1cc(O)ccc1NC(=S)NC(=O)c1cncc(Br)c1,5%,-5%,-13%,4%,3%,?
Cc1cc(Cl)ccc1Oc1nccc(N(C)C)c1C#N,5%,1%,-17%,-9%,-2%,23µM*
CCCCC(=O)/C=C/n1c(=S)oc2ccccc21,1%,0%,-4%,2.2µM*,-5%,?
COc1cc2oc3ccc(C#Cc4ccccn4)cc3c(=O)c2cc1OC,.,0%[38.3 µM],4%,10%,41%,-9%
Cc1cccc(N(C)C(=O)C2CCN(S(=O)(=O)c3cccc4nonc34)CC2)c1,.,-13%,-7%,11%[57.1 µM],-3%[57.1 µM],.
NC1(c2ccc(-c3nc4ccn5c(=O)[nH]nc5c4cc3-c3ccccc3)cc2)CCC1,.,.,.,7%,163%,.
O=[N+]([O-])c1ccc(Cl)c(S(=O)(=O)/N=C(/Sc2ccc(Br)cc2)c2ccccc2)c1,.,.,-10%,-9%,-2%,3%
CCc1ccc2occ(CC(=O)Nc3c(C(=O)Nc4ccc(C)cc4)oc4ccccc34)c2c1,.,-9%,0%,89µM*,9%,?
Cc1ccc(C(=O)C[n+]2cccc3cccc(O)c32)cc1,.,.,.,2%,3%,.
Fc1ccc(NC(=S)Nc2ccc(Br)cc2)cc1,-8%,24%,?,-21%[57.1 µM],9%[57.1 µM],18µM*
O=C1c2cccc(OCc3ccc(F)cc3)c2CCN1Cc1ccc(F)cc1,?,-2%,-5%,-10%,-10%,16µM*
CCn1c(=O)cc(OCC(=O)NCc2ccc(F)cc2Cl)c2ccccc21,.,0%,-11%,2%,0%,?
Oc1cccc(-c2nc3c4c(ncn3n2)-c2ccccc2CC42CCCC2)c1,-26%,-9%,?,9%,4%,23µM*
SMILES,Mito fusion act,mIDH1 inhibitor,A549 tox,rTrxR1 inhibitor,TrxR1 substrate,Nrf2 block
Cc1ccc(N(CC(=O)NCCc2ccccc2)S(=O)(=O)N(C)C)cc1,.,-2%,-4%,14%,1%,-9%
O=C(c1cccc(C(=O)N(c2ccccn2)C2CCCCC2)c1)N(c1ccccn1)C1CCCCC1,-3%,0%,-15%,18%,1%,16µM*
COc1ccc(C2C3C=CCC(c4ccccc4)C3C(=O)N2Cc2ccccc2)cc1Cl (centres undefined),.,.,?,-1%,-2%,21µM*
C=CCNc1nnc(SC2CC(=O)N(c3ccc(OC)cc3)C2=O)s1 (centres undefined),-1%,-1%,-1%,4µM*,11%,-25%
Cc1ccc(C)c(N(C(=O)Cc2cccs2)C(C(=O)NC2CCCC2)c2ccc(C)o2)c1 (centres undefined),-3%,-29%,-8%[1.84 µM],2%,3%,-1%
CCc1ccc(NS(=O)(=O)c2[nH]ncc2C(=O)OC)cc1,.,-3%,0%,6%,2%,-4%
Cn1nnnc1Sc1ncnc2scc(-c3ccc(N)cc3)c12,.,.,1%,.,.,11%
Cc1ccc(C(=O)NC(=S)Nc2ccc(S(=O)(=O)N3CCN(C)CC3)cc2)cc1,-7%,1%,2%,50µM*,-9%,-12%
CC(=O)N1CCc2cc(S(=O)(=O)N3c4ccccc4CC3C)ccc21 (centres undefined),-1%,-10%,-12%,19%,8%,15µM*
OCCN(CCO)c1ccc2ccccc2c1,-5%,-8%,-1%,?,144%,-6%
C=CCn1c(SCc2nc3ccccc3nc2C)nnc1-c1ccoc1C,-5%,-2%,10%,45µM*,0%,7%
CN(C(=O)c1cccc(NC(=O)Cc2ccc(NC(=O)C3CCCN(C(=O)CCc4ccccc4)C3)cc2)c1)C1CCCCC1 (centres undefined),.,0%[38.3 µM],-12%,10%,-1%,10µM*
N#Cc1ccc(-c2ccc(C3Nc4ccccc4C(=O)N3O)o2)cc1 (centres undefined),-3%,.,-14%,7.1µM*,5%,?
COc1ccc(-c2nnc(SCC(=O)Nc3c(C)cccc3C)nc2-c2ccc(OC)cc2)cc1,.,2%,-18%,-14%,-10%,?
COc1cc(-c2ccc3c(=O)c4ccccc4n(C)c3c2)cc(OC)c1OC,-1%,8%,?,6%[57.1 µM],23%[57.1 µM],13µM*
COc1cccc(-c2nn(C)c3sc(C(=O)N4CCN(c5cccc(C)c5)C(C)C4)cc23)c1 (centres undefined),.,-17%,-8%,0%,0%,?
